VDR inhibitor: Inhibitors of the vitamin D receptor (VDR): qHTS. AID 504847, 2011. Vitamin D3 receptor (Homo sapiens), P11473. VDR-SRC2-3 peptide fluorescence polarization, 2 h. 400,000 tested, 0.93% active. Potency, µM, without a hit: max response, negative = inhibition, actives largely listed as inhibitors; further: on the % scale 0 is the no-effect control and ±100 the full control effect
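FP read-out; VDR + SRC2-3 coactivator peptide; 23 nl compound by pintool; 2 h RT incubation; reagents held at 4 deg C, protected from light.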
Tb PFK inh: qHTS Assay to Find Inhibitors of T. brucei phosphofructokinase | ATP-dependent 6-phosphofructokinase (Trypanosoma brucei brucei), O15648 | T. brucei PFK, ADP-Glo luminescence | AID 485367, 2010 | 330,000 tested, 0.17% active | Potency, µM (top dose mostly 57.5 µM), without a hit: at the highest dose activity, negative = inhibition, actives largely listed as inhibitors;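 further: 0% = uninhibited 1x PFK enzyme wells and -100% = no-enzyme wells; nearly all actives have a fitted effect of over 60% in size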
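PFK 1.25 nM, F6P 0.5 mM, ATP 0.1 mM, 0.1 M TEA pH 8.0, 5 mM MgCl2, 0.01% Tween20, 0.1% BSA; 45 min RT. ADP-Glo readout. qHTS titration up to 57 uM; curves fitted, compounds curve-classed.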
PLK1 PBD inh: qHTS for Inhibitors of PLK1-PDB (polo-like kinase 1 - polo-box domain): Primary Screen | Serine/threonine-protein kinase PLK1 (Homo sapiens), P53350 | Plk1 PBD binding of FITC phosphopeptide, fluorescence polarization | Potency, µM, inactives show max response, negative = inhibition, hits mostly inhibitors | 360,000 tested, 2.8% active; further: series mostly up to about 57 µM; on the % scale 0 is the no-effect control and ±100 the full control effect; nearly all actives have a fitted effect of over 65% in size
BRCA1 expr act: qHTS Assay to Identify Small Molecule Activators of BRCA1 Expression; MCF7-BRCA1-FFLuc reporter, luminescence, 48 h; response scale: scaled: vehicle 0%, 10 µM genistein 100%; Potency, µM (titrated, usually from 46.1 µM), for inactives: top-dose activation, usual class: activators; 380,000 tested, 1.1% active; AID 624202, 2012; further: nearly all actives have a fitted effect of over 80% in size
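Quantitative HTS in MCF7 cells stably reporting BRCA1 expression via firefly luciferase. Compound treatment lasts 48 h at 37 °C in phenol-red free MEM. Activation is expressed relative to genistein at 10 microM and DMSO.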
An asterisk follows results filed as active; [ ] = remark or other dose. A selection: hits, their analogues and other compounds. The true share with any hit is near 3.9%. The call rests on the fitted dose curve; in most records, active means well fitted curve in the direction sought with a large enough effect; inconclusive means small, poorly fitted or top-dose-only effect, or another doubt; inactive means no such curve, though single readings can be large; an effect the other way counts as inactive or inconclusive. Potency means the concentration at half of the fitted maximal effect.

What do the screens show for `COC(=O)N1C(=O)[C@](c2ccc(Cl)cc2)(C(C)C)N1C(=O)OC`?
VDR inhibitor: inconclusive; Tb PFK inh: -12%; PLK1 PBD inh: 24µM*; BRCA1 expr act: -25%

How did CCn1c(C)nc2cc(C(=O)NNC(=S)Nc3ccccc3Cl)ccc21 do in these assays?
VDR inhibitor: -18%; Tb PFK inh: -9%; PLK1 PBD inh: -23%; BRCA1 expr act: 4µM*

What do the screens show for `CCNc1ccc(/C=C/c2ccnc3ccccc23)cc1`?
BRCA1 expr act: 44%

What do the screens show for `Cc1cccc(C(=O)Nc2ccc(N3CCC(N4CCCCC4)CC3)c(C(=O)O)c2)c1`?
VDR inhibitor: 0%

How did OC(C#Cc1ccccn1)c1cccs1 (centres undefined) do in these assays?
VDR inhibitor: 50µM*; Tb PFK inh: -26%; PLK1 PBD inh: 30µM*; BRCA1 expr act: -21%

Results for CC12CCC=CC1C(c1ccc(/C=C/c3ccccc3)cc1F)N(Cc1ccccc1)C2=O (centres undefined) ?
VDR inhibitor: 1%

What do the screens show for `COc1ccc([C@]23Cc4ccccc4C(O2)C2=C(CC(C)(C)CC2=O)O3)cc1`?
Tb PFK inh: 0%[11.5 µM]

How did COc1ccccc1NS(=O)(=O)c1cc(N)ccc1N1CCCCC1 do in these assays?
VDR inhibitor: -15%; Tb PFK inh: -5%; PLK1 PBD inh: 3µM*; BRCA1 expr act: 1%

What do the screens show for `Cc1ccc(N(CC(=O)NC(C)C)C(=O)CCC(=O)Nc2ccccn2)c(C)c1`?
PLK1 PBD inh: 8%; BRCA1 expr act: 6%

Results for Cc1nnc(NC(=O)CSc2nnc(-c3ccoc3C)n2CC(C)C)s1 ?
VDR inhibitor: inconclusive; Tb PFK inh: 1%; PLK1 PBD inh: 27µM*; BRCA1 expr act: 0%

How did CCN(CC)CCCNC(=S)N(Cc1cccnc1)Cc1cc2cccc(C)c2[nH]c1=O do in these assays?
VDR inhibitor: -8%; Tb PFK inh: 0%; PLK1 PBD inh: -16%; BRCA1 expr act: 0%

What do the screens show for `COC(=O)C(Cc1ccc(OC(=O)c2ccc(C(F)(F)F)cc2)cc1)N1Cc2ccccc2C1=O` (centres undefined)?
VDR inhibitor: -13%; Tb PFK inh: -3%; PLK1 PBD inh: inconclusive; BRCA1 expr act: 11µM*

What do the screens show for `Cc1ccc(C(=O)Nc2cccnc2)cc1S(=O)(=O)N1CCCC1`?
VDR inhibitor: 10%; Tb PFK inh: 4%; PLK1 PBD inh: 2%; BRCA1 expr act: 10%

Results for O=C(CNC(=O)c1ccccc1F)Nc1ccc2c(c1)OCO2 ?
VDR inhibitor: 14%; Tb PFK inh: -6%; PLK1 PBD inh: 4%; BRCA1 expr act: 7.9µM*

How did O=S1(=O)c2ccc(Br)cc2N2CC[C@H](C2)N1Cc1ccc(Cl)cc1 do in these assays?
VDR inhibitor: -16%; PLK1 PBD inh: -5%; BRCA1 expr act: -44%

What do the screens show for `COc1ccc(CN=Cc2c(O)[nH]c3ccccc23)cc1`?
VDR inhibitor: -7%; Tb PFK inh: -1%; PLK1 PBD inh: 21µM*; BRCA1 expr act: inconclusive

How did CC(c1n[nH]c(=S)n1Cc1ccccc1)N(C)C (centres undefined) do in these assays?
VDR inhibitor: inconclusive; Tb PFK inh: 0%; PLK1 PBD inh: 19µM*; BRCA1 expr act: -2%

What do the screens show for `O=C(COC(=O)c1ccc(S(=O)(=O)NCc2ccco2)cc1)Nc1ccccc1`?
VDR inhibitor: 13%; Tb PFK inh: -3%; PLK1 PBD inh: -7%; BRCA1 expr act: 2%

Results for CN(CC1CCOCC1)C(=O)c1ccc2nc(Cc3cccc(Cl)c3)oc2c1 ?
VDR inhibitor: 2%; Tb PFK inh: inconclusive; PLK1 PBD inh: -12%; BRCA1 expr act: -14%

What do the screens show for `O=C(COc1ccc(F)cc1Cl)NC1CCCCCC1`?
VDR inhibitor: 3%; Tb PFK inh: 0%; PLK1 PBD inh: -6%; BRCA1 expr act: inconclusive

What do the screens show for `CN(C)C(=O)CSc1cccc2cccnc12`?
VDR inhibitor: -23%; Tb PFK inh: 6%; PLK1 PBD inh: 12µM*; BRCA1 expr act: -43%

Source: PubChem
